Test [1] in a line: qHTS of pediatric cancer cell lines to identify multiple opportunities for drug repurposing: Primary screen for BT-12 cells (AID 1347101). Note: nearly all actives have a fitted effect of over 25% in size. Note: potency is the fitted concentration of half-maximal effect. In a few lines: (§1)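 Cells (500-1,000/well) rested 5 h, then received compounds for 48 h; metabolically active cells were measured by CellTiter-Glo luminescence. Final concentrations spanned up to 46 µM (MIPE, 11-point) or 0.59 nM-46 µM (NPC, 8-point) in primary screens, 11-point in follow-ups.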

Test [2] can be described thus: qHTS of pediatric cancer cell lines to identify multiple opportunities for drug repurposing: Primary screen for Rh18 cells (AID 1347102). Note: nearly all actives have a fitted effect of over 65% in size. Note: potency is the fitted concentration of half-maximal effect. In a few lines: (§2)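 Viability after 48 h compound treatment at 37C, 500-1,000 cells/well, read as ATP luminescence with CellTiter-Glo. Primary screens used 11-point (MIPE, 0.78 nM-46 µM) or 8-point (NPC, 0.59 nM-46 µM) final concentrations; follow-up screens used 11-point dilutions.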

Test [3] in a line: qHTS of pediatric cancer cell lines to identify multiple opportunities for drug repurposing: Primary screen for OHS-50 cells (AID 1347103). Note: nearly all actives have a fitted effect of over 40% in size. Note: potency is the fitted concentration of half-maximal effect. In a few lines: as §1
A general note: Quantitative high-throughput screening tests each substance at several concentrations.

A short description of test [4]: qHTS of pediatric cancer cell lines to identify multiple opportunities for drug repurposing: Primary screen for RD cells (AID 1347104). Note: nearly all actives have a fitted effect of over 55% in size. Note: potency is the fitted concentration of half-maximal effect. The gist of the method:
(§3)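 Quantitative HTS format: each compound titrated (MIPE 11 points from 0.78 nM, NPC 8 points from 0.59 nM) onto cells plated 5 hours earlier. After 48 h at 37 degrees C, CellTiter-Glo luminescence was recorded.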

Test [5] is described as follows: qHTS of pediatric cancer cell lines to identify multiple opportunities for drug repurposing: Primary screen for MG 63 (6-TG R) cells (AID 1347105). Note: nearly all actives have a fitted effect of over 50% in size. Note: potency is the fitted concentration of half-maximal effect. The gist of the method:
as §3

Test [6] can be described thus: qHTS of pediatric cancer cell lines to identify multiple opportunities for drug repurposing: Primary screen for control Hh wild type fibroblast cells (AID 1347106). Note: nearly all actives have a fitted effect of over 55% in size. Note: potency is the fitted concentration of half-maximal effect. In a few lines:
as §2

Test [7] is described as follows: qHTS of pediatric cancer cell lines to identify multiple opportunities for drug repurposing: Primary screen for Rh30 cells (AID 1347107). Note: nearly all actives have a fitted effect of over 75% in size. Note: potency is the fitted concentration of half-maximal effect. In a few lines: as §2
Test [8] can be described thus: qHTS of pediatric cancer cell lines to identify multiple opportunities for drug repurposing: Primary screen for Rh41 cells (AID 1347108). Note: nearly all actives have a fitted effect of over 70% in size. Note: potency is the fitted concentration of half-maximal effect. In a few lines: as §3
The nature of test [9]: qHTS of pediatric cancer cell lines to identify multiple opportunities for drug repurposing: Confirmatory screen for NB1643 cells (AID 1347109). Note: nearly all actives have a fitted effect of over 45% in size. Note: potency is the fitted concentration of half-maximal effect. The gist of the method: as §2
A short description of test [10]: qHTS of pediatric cancer cell lines to identify multiple opportunities for drug repurposing: Confirmatory screen for SK-N-MC cells (AID 1347111).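 Note: potency is the fitted concentration of half-maximal effect; cells exposed to compound for 48 h before the readout; nearly all actives have a fitted effect of over 70% in size.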 The gist of the method:
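SK-N-MC cells at 500-1,000 cells/well in growth media were pre-incubated 5 h, then exposed to compounds at 11-point dilutions for 48 h at 37 degrees C, 5% CO2. Viability was read as CellTiter-Glo luminescence.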

Test [11] is described as follows: qHTS of pediatric cancer cell lines to identify multiple opportunities for drug repurposing: Confirmatory screen for LAN-5 cells (AID 1347113). Note: nearly all actives have a fitted effect of over 65% in size. Note: potency is the fitted concentration of half-maximal effect. The gist of the method: as §2
Test [12] is described as follows: qHTS of pediatric cancer cell lines to identify multiple opportunities for drug repurposing: Confirmatory screen for NB-EBc1 cells (AID 1347115). Note: nearly all actives have a fitted effect of over 45% in size. Note: potency is the fitted concentration of half-maximal effect. The gist of the method:
as §2

Test [13] in a line: qHTS of pediatric cancer cell lines to identify multiple opportunities for drug repurposing: Confirmatory screen for SJ-GBM2 cells (AID 1347116). Note: nearly all actives have a fitted effect of over 60% in size. Note: potency is the fitted concentration of half-maximal effect. The gist of the method: (§4)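 Viability measured as metabolically active cells via CellTiter-Glo luminescence following 48 hours of compound exposure, 11-point dilutions in confirmatory testing. 500-1,000 cells/well plated 5 hours before dosing; controls were DMSO and 2.3 µM bortezomib.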

Test [14] can be described thus: qHTS of pediatric cancer cell lines to identify multiple opportunities for drug repurposing: Confirmatory screen for control Hh wild type fibroblast cells (AID 1347121). Note: nearly all actives have a fitted effect of over 70% in size. Note: potency is the fitted concentration of half-maximal effect. The gist of the method:
as §2

Test [15] is described as follows: qHTS of pediatric cancer cell lines to identify multiple opportunities for drug repurposing: Confirmatory screen for U-2 OS cells (AID 1347122). Note: nearly all actives have a fitted effect of over 65% in size. Note: potency is the fitted concentration of half-maximal effect. The gist of the method: as §2
The nature of test [16]: qHTS of pediatric cancer cell lines to identify multiple opportunities for drug repurposing: Confirmatory screen for Rh41 cells (AID 1347123).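 Note: 48 h compound exposure; nearly all actives have a fitted effect of over 60% in size.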 Note: potency is the fitted concentration of half-maximal effect. The gist of the method:
as §2

Test [17] in a line: qHTS of pediatric cancer cell lines to identify multiple opportunities for drug repurposing: Confirmatory screen for RD cells (AID 1347124).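 Note: cells exposed to compound for 48 h before viability readout; nearly all actives have a fitted effect of over 65% in size.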 Note: potency is the fitted concentration of half-maximal effect. In a few lines: as §2
The nature of test [18]: qHTS of pediatric cancer cell lines to identify multiple opportunities for drug repurposing: Confirmatory screen for BT-12 cells (AID 1347112). Note: nearly all actives have a fitted effect of over 55% in size. Note: potency is the fitted concentration of half-maximal effect. In a few lines:
as §2

The nature of test [19]: qHTS of pediatric cancer cell lines to identify multiple opportunities for drug repurposing: Confirmatory screen for DAOY cells (AID 1347114). Note: nearly all actives have a fitted effect of over 65% in size. Note: potency is the fitted concentration of half-maximal effect. In a few lines: as §4
A short description of test [20]: qHTS of pediatric cancer cell lines to identify multiple opportunities for drug repurposing: Confirmatory screen for Rh30 cells (AID 1347126). Note: nearly all actives have a fitted effect of over 55% in size. The gist of the method:
as §2

We go through 21 compounds from PubChem BioAssay (NCATS).

Inconclusive results are not listed. Active and inactive are the calls of the source. Calls come from the whole dose curve; as a rule, active = well fitted curve in the direction sought with a large enough effect; inconclusive = small, poorly fitted or top-dose-only effect, or another doubt; inactive = no such curve, though single readings can be large; an effect the other way counts as inactive or inconclusive.

For `O=C(N[C@H]1N=C(c2ccccc2F)c2cccc3c2N(CC3)C1=O)c1cc2ccccc2[nH]1`, the Potency entry in [1], in test [2], in test [3], in test [4], in test [5] and in [6] was “inactive” each time. The Potency entry in [7] and in test [8] was “inactive” throughout.
For the compound `CCCOC(=O)Cc1ccc(OCC(=O)N(CC)CC)c(OC)c1`, the Potency entry in [1], in [2], in [3], in [4], in test [5] and in test [6] was “inactive” each time. In addition, the Potency result in [7] and in [8] was “inactive” in each case.
With `CN(C)C(=S)SSC(=S)N(C)C`, the Potency is 246 nM (active) in test [1]; 150 nM (active) in test [2]; 347 nM (active) in test [3]; 188 nM (active) in test [4]; 335 nM (active) in test [5]; 299 nM (active) in test [6]. Moreover, the Potency in test [7] is 1.68 µM (active); in test [8], 211 nM (active); in [9], 1.31 µM (active); in [10], 0.928 µM (active); in test [11], 185 nM (active); in test [12], 928 nM (active). For the same compound, the Potency was 8.27 µM (active) in test [13], 3.69 µM (active) in test [15], 233 nM (active) in [16] and 16.5 µM (active) in test [17]. Besides, the Potency entry in test [14] was “inactive”.
As to `C[N+]1(CCC(C(N)=O)(c2ccccc2)c2ccccc2)CCCCC1`, the Potency result in test [1], in test [2], in test [3], in test [4], in [5] and in test [6] was “inactive” each time. The Potency result in test [7] and in test [8] was “inactive” each time.
`NC(=O)OCCCc1ccccc1`: the Potency result in [1], in test [2], in test [3], in test [4], in [5] and in [6] was “inactive” in each case. Further, the Potency result in test [7] and in test [8] was “inactive” throughout.
Take `Cc1nnc2n1-c1sc(CCC(=O)N3CCOCC3)cc1C(c1ccccc1Cl)=NC2`: the Potency result in test [1], in test [2], in test [3], in test [4], in test [5] and in test [6] was “inactive” throughout. Besides, the Potency entry in [7] and in test [8] was “inactive” throughout.
Consider `CC(C)NCC(O)c1ccc(N)c(C#N)c1` (centres undefined), for which the Potency result in [1], in [2], in test [3], in test [4], in test [5] and in test [6] was “inactive” throughout. The Potency result in test [7] and in [8] was “inactive” throughout.
In the case of `CN1C(=O)CN=C(c2ccccc2)c2cc([N+](=O)[O-])ccc21`, the Potency result in test [1], in test [2], in [3], in test [4], in test [5] and in [6] was “inactive” throughout. Also, the Potency result in [7] and in test [8] was “inactive” each time.
Consider `C=CCN1CC[C@]23CCCC[C@H]2[C@H]1Cc1ccc(O)cc13`, for which the Potency result in test [1], in [2], in test [3], in test [4], in test [5] and in test [6] was “inactive” throughout. For the same compound, the Potency entry in test [7] and in [8] was “inactive” in each case.
For the compound `O=c1[nH]c2cc(Cl)ccc2n1C1CCNCC1`, the Potency entry in [1], in [2], in [3], in [4], in [5] and in test [6] was “inactive” each time. Also, the Potency result in test [7] and in test [8] was “inactive” in each case.
For `CC1Sc2c(C(=O)O)c(=O)c3cc(F)c(N4CCNCC4)cc3n21` (centres undefined), the Potency result in [1], in test [2], in [3], in test [4], in [5] and in test [6] was “inactive” in each case. For the same compound, the Potency entry in test [7], in test [8], in test [9], in [18], in test [11] and in test [12] was “inactive” throughout. For the same compound, the Potency result in [14], in [15] and in test [16] was “inactive” in each case. Also, the Potency in [10] was 14.7 µM (active).
As to `CCC1(c2cccc(O)c2)CCCCN(C)C1` (centres undefined), the Potency entry in test [1], in test [2], in test [3], in [4], in test [5] and in test [6] was “inactive” each time. In addition, the Potency entry in [7] and in [8] was “inactive” in each case.
As to `CC(C)[N+](C)(CCC(C(N)=O)(c1ccccc1)c1ccccc1)C(C)C`, the Potency result in test [1], in [2], in test [3], in [4], in test [5] and in [6] was “inactive” throughout. Besides, the Potency result in [7] and in test [8] was “inactive” throughout.
Turning to `CC1=C2[C@H]3OC(=O)[C@@H](C)[C@@H]3CC[C@@]2(C)C=CC1=O`, the Potency entry in [1], in test [2], in test [3], in [4], in [6] and in [7] was “inactive” each time. Moreover, the Potency result in [8] is “inactive”.
For the compound `Nc1ccccc1C(=O)OCC(O)CO` (centres undefined), the Potency result in test [1], in [2], in test [3], in test [4], in test [5] and in [6] was “inactive” throughout. Also, the Potency entry in test [7] and in [8] was “inactive” throughout.
In the case of `CC(Cc1ccc2c(c1)OCO2)NO` (centres undefined), the Potency entry in test [1], in [2], in test [3], in [4], in test [5] and in test [6] was “inactive” in each case. In addition, the Potency result in test [7] and in test [8] was “inactive” in each case.
In the case of `CCOC(=O)c1cncn1C(C)c1ccccc1` (centres undefined), the Potency result in test [1], in test [2], in test [3], in test [4], in [5] and in test [6] was “inactive” each time. Further, the Potency entry in test [7] and in test [8] was “inactive” each time.
With `Cc1ccc([N+](=O)[O-])[c]2c1[O][Hg]2`, the Potency in test [1] was 2760 nM (active); in [2] it was 1500 nM (active); in [3] it was 550 nM (active); in test [4], 188 nM (active); in test [5] it was 1330 nM (active); in [7], 2.11 µM (active). Further, the Potency was 668 nM (active) in test [8]; 0.737 µM (active) in [9]; 0.233 µM (active) in [10]; 4.14 µM (active) in [18]; 2930 nM (active) in [11]; 5.22 µM (active) in test [19]. Besides, the Potency is 2930 nM (active) in test [12]; 4.14 µM (active) in [13]; 16.5 µM (active) in [14]; 9.27 µM (active) in test [15]; 233 nM (active) in test [16]; 0.827 µM (active) in [17].
As to `c1ccc2nc(N3CCNCC3)ccc2c1`, the Potency entry in [1], in test [2], in test [3], in test [4], in [5] and in test [6] was “inactive” each time. The Potency result in test [7] and in [8] was “inactive” in each case.
As to `COc1ccc(C(=O)N2CCCC2=O)cc1`, the Potency entry in test [1], in test [2], in test [3], in test [4], in test [5] and in test [6] was “inactive” in each case. In addition, the Potency entry in test [7], in [8], in test [19], in test [14], in test [15] and in test [16] was “inactive” throughout.
Consider `COC(=O)C1=CCCN(C)C1`, for which the Potency result in test [1], in [2], in test [3], in test [4], in test [5] and in test [6] was “inactive” each time. The Potency result in [7], in [8], in test [9], in test [18], in test [19] and in test [12] was “inactive” throughout. Also, the Potency result in test [13], in test [14], in [15], in test [16], in [17] and in [20] was “inactive” throughout. For the same compound, the Potency in test [10] is 18.5 µM (active).
